According to PubChem BioAssay AID1159580 (chemical genetic matrix, 2015):
The campaign covered roughly 5,500 compounds. About 2,000 (36%) were called active. About 18% were inconclusive and are not listed. The list shows a part of the results. Values without a mark were called inactive. Rule as the data show it: active = normalized growth mostly below about 0.91 (no sharp cut-off); inconclusive = no clear call, values can overlap the other calls; inactive = mostly above about 0.92.

Assay: chemical genetic growth profiling, strain panel (AID 1159580);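 also: tested at 20 µM; growth read once vehicle control cultures reached saturation at 30 °C; 1 = growth at the plate median or of vehicle wells; lower values mean less growth of the strain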
Conditions: S. cerevisiae deletion strains, growth OD

Question: For O=C(c1ccc(OCCN2CCCCC2)cc1)c1c(-c2ccc(O)cc2)sc2cc(O)ccc12, which normalized growth (locus YAL021C, strain ccr4, hits give low values) is on record?
Answer: Its normalized growth is 0.971.

Question: What about the normalized growth (locus YAL026C, strain drs2, hits give low values) of the same compound?
Answer: The normalized growth was 0.987.

Question: What about the normalized growth (locus YAL030W, strain snc1, hits give low values) of the same compound?
Answer: Its normalized growth is 1.01.

Question: And the normalized growth (locus YAL040C, strain CLN3, hits give low values)?
Answer: The normalized growth was 1.02.

Question: What about the normalized growth (locus YBL061C, strain skt5, hits give low values) of the same compound?
Answer: Its normalized growth is 1.01.

Question: And the normalized growth (locus YBR009C, strain hhf1, hits give low values)?
Answer: Its normalized growth is 1.

Question: What about the normalized growth (locus YBR023C, strain chs3, hits give low values) of the same compound?
Answer: Its normalized growth is 1.01.

Question: What about the normalized growth (locus YBR171W, strain sec66, hits give low values) of the same compound?
Answer: The normalized growth was 1.04.

Question: And the normalized growth (locus YBR231C, strain swc5, hits give low values)?
Answer: The normalized growth was 0.989.

Question: What about the normalized growth (locus YBR279W, strain paf1, hits give low values) of the same compound?
Answer: Its normalized growth is 1.02.

Question: And the normalized growth (locus YCL011C, strain gbp2, hits give low values)?
Answer: The normalized growth was 1.02.

Question: What about the normalized growth (locus YCL016C, strain dcc1, hits give low values) of the same compound?
Answer: Its normalized growth is 1.

Question: What about the normalized growth (locus YCL061C, strain MRC1 (second series), hits give low values) of the same compound?
Answer: The normalized growth was 0.998.

Question: And the normalized growth (locus YCL061C, strain MRC1, hits give low values)?
Answer: Its normalized growth is 1.01.

Question: What about the normalized growth (locus YCL069W, strain vba3, hits give low values) of the same compound?
Answer: The normalized growth was 1.03.

Question: And the normalized growth (locus YCR088W, strain abp1, hits give low values)?
Answer: The normalized growth was 1.02.

Question: And the normalized growth (locus YDL005C, strain med2, hits give low values)?
Answer: The normalized growth was 1.04.

Question: And the normalized growth (locus YDL040C, strain nat1, hits give low values)?
Answer: The normalized growth was 1.02.

Question: What about the normalized growth (locus YDR001C, strain nth1, hits give low values) of the same compound?
Answer: The normalized growth was 1.02.

Question: And the normalized growth (locus YDR069C, strain doa4, hits give low values)?
Answer: Its normalized growth is 1.01.

Question: And the normalized growth (locus YDR137W, strain rgp1, hits give low values)?
Answer: Its normalized growth is 1.09.

Question: What about the normalized growth (locus YDR150W, strain NUM1, hits give low values) of the same compound?
Answer: The normalized growth was 0.977.

Question: What about the normalized growth (locus YDR159W, strain sac3, hits give low values) of the same compound?
Answer: Its normalized growth is 0.984.

Question: And the normalized growth (locus YDR195W, strain ref2)?
Answer: The normalized growth was 1.01.

Question: And the normalized growth (locus YDR297W, strain sur2, hits give low values)?
Answer: The normalized growth was 1.01.

Question: What about the normalized growth (locus YDR334W, strain swr1, hits give low values) of the same compound?
Answer: Its normalized growth is 1.02.

Question: And the normalized growth (locus YDR335W, strain msn5, hits give low values)?
Answer: The normalized growth was 1.03.

Question: What about the normalized growth (locus YDR363W, strain ESC2, hits give low values) of the same compound?
Answer: The normalized growth was 0.983.

Question: What about the normalized growth (locus YDR392W, strain spt3, hits give low values) of the same compound?
Answer: The normalized growth was 0.41 (active).

Question: What about the normalized growth (locus YEL003W, strain gim4, hits give low values) of the same compound?
Answer: The normalized growth was 1.02.

Question: What about the normalized growth (locus YEL037C, strain rad23, hits give low values) of the same compound?
Answer: Its normalized growth is 1.04.

Question: And the normalized growth (locus YEL061C, strain CIN8 (second series), hits give low values)?
Answer: Its normalized growth is 1.03.

Question: And the normalized growth (locus YER002W, strain NOP16, hits give low values)?
Answer: Its normalized growth is 1.

Question: What about the normalized growth (locus YER015W, strain faa2, hits give low values) of the same compound?
Answer: The normalized growth was 1.01.

Question: And the normalized growth (locus YER016W, strain bim1, hits give low values)?
Answer: Its normalized growth is 1.01.

Question: What about the normalized growth (locus YER111C, strain swi4, hits give low values) of the same compound?
Answer: Its normalized growth is 1.03.

Question: And the normalized growth (locus YER155C, strain BEM2 (second series), hits give low values)?
Answer: Its normalized growth is 0.608 (active).

Question: And the normalized growth (locus YFR010W, strain ubp6, hits give low values)?
Answer: The normalized growth was 1.04.

Question: What about the normalized growth (locus YGL167C, strain pmr1, hits give low values) of the same compound?
Answer: Its normalized growth is 1.03.

Question: What about the normalized growth (locus YGL173C, strain kem1, hits give low values) of the same compound?
Answer: Its normalized growth is 1.01.

Question: What about the normalized growth (locus YGL227W, strain vid30, hits give low values) of the same compound?
Answer: The normalized growth was 1.01.

Question: What about the normalized growth (locus YGL240W, strain doc1, hits give low values) of the same compound?
Answer: Its normalized growth is 0.967.

Question: What about the normalized growth (locus YGL253W, strain hxk2, hits give low values) of the same compound?
Answer: Its normalized growth is 1.02.

Question: And the normalized growth (locus YHR013C, strain ard1, hits give low values)?
Answer: Its normalized growth is 0.958.

Question: And the normalized growth (locus YHR027C, strain rpn1, hits give low values)?
Answer: The normalized growth was 1.01.

Question: And the normalized growth (locus YHR030C, strain SLT2, hits give low values)?
Answer: The normalized growth was 0.968.

Question: What about the normalized growth (locus YHR079C, strain IRE1, hits give low values) of the same compound?
Answer: The normalized growth was 0.968.

Question: What about the normalized growth (locus YHR142W, strain chs7, hits give low values) of the same compound?
Answer: The normalized growth was 0.983.

Question: And the normalized growth (locus YJL092W, strain hpr5, hits give low values)?
Answer: The normalized growth was 1.01.

Question: What about the normalized growth (locus YJL095W, strain BCK1 (second series), hits give low values) of the same compound?
Answer: Its normalized growth is 1.02.

Question: What about the normalized growth (locus YJL095W, strain BCK1, hits give low values) of the same compound?
Answer: The normalized growth was 1.

Question: What about the normalized growth (locus YJL115W, strain asf1, hits give low values) of the same compound?
Answer: Its normalized growth is 1.03.

Question: What about the normalized growth (locus YJL129C, strain trk1, hits give low values) of the same compound?
Answer: The normalized growth was 1.01.

Question: And the normalized growth (locus YJL154C, strain vps35, hits give low values)?
Answer: The normalized growth was 1.03.

Question: And the normalized growth (locus YJL164C, strain tpk1, hits give low values)?
Answer: Its normalized growth is 0.982.

Question: And the normalized growth (locus YJL166W, strain qcr8, hits give low values)?
Answer: The normalized growth was 0.968.

Question: And the normalized growth (locus YJL187C, strain SWE1, hits give low values)?
Answer: The normalized growth was 1.02.

Question: What about the normalized growth (locus YJR066W, strain TOR1, hits give low values) of the same compound?
Answer: Its normalized growth is 0.924.

Question: And the normalized growth (locus YKL160W, strain elf1, hits give low values)?
Answer: Its normalized growth is 0.982.

Question: And the normalized growth (locus YKR026C, strain gcn3, hits give low values)?
Answer: Its normalized growth is 1.01.

Question: And the normalized growth (locus YKR091W, strain srl3, hits give low values)?
Answer: The normalized growth was 1.02.

Question: And the normalized growth (locus YLL001W, strain dnm1, hits give low values)?
Answer: The normalized growth was 1.01.

Question: And the normalized growth (locus YLL026W, hits give low values)?
Answer: The normalized growth was 1.01.

Question: And the normalized growth (locus YLL041C, strain sdh2, hits give low values)?
Answer: Its normalized growth is 1.02.

Question: What about the normalized growth (locus YLR027C, strain aat2, hits give low values) of the same compound?
Answer: The normalized growth was 1.01.

Question: And the normalized growth (locus YLR113W, strain HOG1, hits give low values)?
Answer: Its normalized growth is 0.986.

Question: And the normalized growth (locus YLR221C, strain rsa3, hits give low values)?
Answer: Its normalized growth is 1.

Question: What about the normalized growth (locus YLR258W, strain gsy2, hits give low values) of the same compound?
Answer: Its normalized growth is 1.01.

Question: And the normalized growth (locus YLR262C, strain YPT6 (second series), hits give low values)?
Answer: The normalized growth was 1.01.

Question: And the normalized growth (locus YLR320W, strain mms22, hits give low values)?
Answer: Its normalized growth is 0.911.

Question: And the normalized growth (locus YLR342W, strain FKS1, hits give low values)?
Answer: The normalized growth was 1.

Question: What about the normalized growth (locus YLR357W, strain rsc2, hits give low values) of the same compound?
Answer: The normalized growth was 0.964.

Question: What about the normalized growth (locus YLR370C, strain arc18, hits give low values) of the same compound?
Answer: Its normalized growth is 1.03.

Question: And the normalized growth (locus YLR384C, strain iki3, hits give low values)?
Answer: The normalized growth was 1.04.

Question: What about the normalized growth (locus YML120C, strain ndi1, hits give low values) of the same compound?
Answer: Its normalized growth is 1.01.

Question: What about the normalized growth (locus YMR058W, strain fet3, hits give low values) of the same compound?
Answer: The normalized growth was 1.01.

Question: And the normalized growth (locus YMR125W, strain sto1, hits give low values)?
Answer: Its normalized growth is 0.989.

Question: And the normalized growth (locus YMR129W, hits give low values)?
Answer: The normalized growth was 1.02.

Question: And the normalized growth (locus YMR205C, strain PFK2, hits give low values)?
Answer: The normalized growth was 0.981.

Question: What about the normalized growth (locus YMR231W, strain pep5, hits give low values) of the same compound?
Answer: The normalized growth was 1.03.

Question: And the normalized growth (locus YMR307W, strain GAS1, hits give low values)?
Answer: Its normalized growth is 0.917.

Question: And the normalized growth (locus YNL071W, strain lat1, hits give low values)?
Answer: Its normalized growth is 0.854 (active).

Question: And the normalized growth (locus YNL128W, strain TEP1, hits give low values)?
Answer: The normalized growth was 1.02.

Question: What about the normalized growth (locus YNL175C, strain NOP13, hits give low values) of the same compound?
Answer: Its normalized growth is 0.993.

Question: What about the normalized growth (locus YNL183C, strain NPR1, hits give low values) of the same compound?
Answer: The normalized growth was 0.965.

Question: What about the normalized growth (locus YNL197C, strain WHI3, hits give low values) of the same compound?
Answer: The normalized growth was 0.998.

Question: What about the normalized growth (locus YNL209W, strain ssb2, hits give low values) of the same compound?
Answer: The normalized growth was 1.01.

Question: What about the normalized growth (locus YNL224C, strain SQS1, hits give low values) of the same compound?
Answer: The normalized growth was 1.01.

Question: What about the normalized growth (locus YNL248C, strain rpa49, hits give low values) of the same compound?
Answer: The normalized growth was 0.986.

Question: What about the normalized growth (locus YNL322C, strain KRE1 (second series), hits give low values) of the same compound?
Answer: Its normalized growth is 1.02.

Question: What about the normalized growth (locus YNR049C, strain mso1, hits give low values) of the same compound?
Answer: The normalized growth was 1.02.

Question: And the normalized growth (locus YOR001W, strain rrp6, hits give low values)?
Answer: Its normalized growth is 1.

Question: And the normalized growth (locus YOR070C, strain gyp1, hits give low values)?
Answer: The normalized growth was 1.02.

Question: And the normalized growth (locus YOR080W, strain dia2, hits give low values)?
Answer: Its normalized growth is 1.02.

Question: What about the normalized growth (locus YOR083W, strain WHI5 (second series), hits give low values) of the same compound?
Answer: The normalized growth was 0.997.

Question: What about the normalized growth (locus YOR083W, strain WHI5, hits give low values) of the same compound?
Answer: Its normalized growth is 0.979.

Question: What about the normalized growth (locus YOR106W, strain vam3, hits give low values) of the same compound?
Answer: The normalized growth was 0.987.

Question: And the normalized growth (locus YOR231W, strain MKK1, hits give low values)?
Answer: Its normalized growth is 0.995.

Question: And the normalized growth (locus YOR265W, strain rbl2, hits give low values)?
Answer: Its normalized growth is 1.01.

Question: What about the normalized growth (locus YOR270C, strain vph1, hits give low values) of the same compound?
Answer: The normalized growth was 1.01.

Question: And the normalized growth (locus YOR290C, strain snf2, hits give low values)?
Answer: The normalized growth was 0.995.

Question: And the normalized growth (locus YPL051W, strain arl3, hits give low values)?
Answer: The normalized growth was 0.977.

Question: And the normalized growth (locus YPL055C, strain LGE1, hits give low values)?
Answer: The normalized growth was 0.826 (active).

Question: What about the normalized growth (locus YPL078C, strain atp4, hits give low values) of the same compound?
Answer: The normalized growth was 0.985.

Question: What about the normalized growth (locus YPL106C, strain sse1, hits give low values) of the same compound?
Answer: The normalized growth was 1.01.

Question: And the normalized growth (locus YPL240C, strain hsp82, hits give low values)?
Answer: The normalized growth was 1.03.

Question: And the normalized growth (locus YPL241C, strain CIN2, hits give low values)?
Answer: The normalized growth was 1.

Question: And the normalized growth (locus YPL256C, strain CLN2, hits give low values)?
Answer: The normalized growth was 0.97.
